# From PubChem BioAssay (EPA / NIEHS)
# “And” between values parts separate entries of the source, which are not always exact repeats. Identical values can stand only once. More than one record can exist for a structure, and the calls need not agree. The source made the active and inactive calls. Rule for the calls: active = hit-call score of the fitted dose curve at least 0.9, where 1 is the maximum; inactive = score below 0.9.
# Read-out: Monocyte Chemoattractant Protein-1 (MCP1), CCL2 (gene 6347)
# Assay: BSK_SAg_MCP1: BioMAP Diversity Plus: SAg Assay for Monocyte Chemoattractant Protein-1 (MCP1) Biomarker Activity (AID 2283090)
# Conditions: primary human HUVEC with PBMC; actives raise or lower the signal
# Experimental: BSK_SAg is a cell-based, multiplexed-readout assay that uses umbilical vein endothelium and peripheral blood mononuclear cells, a human vascular primary cell co-culture, with measurements taken at 24 hours after chemical dosing in a 96-well plate.BSK_SAg_MCP1 is an assay component measured in the BSK_SAg assay. It measures MCP-1 antibody related to regulation of gene expression using ELISA technology.Data from the assay component BSK_SAg_MCP1 was analyzed into 1 assay endpoint. This assay endpoint, BSK_SAg_MCP1, was analyzed with bidirectional fitting relative to DMSO as the negative control and baseline of activity. Using a type of binding reporter, gain or loss-of-signal activity can be used to understand changes in the signaling as they relate to the gene CCL2. Furthermore, this assay endpoint can be referred to as a primary readout, because this assay has produced multiple assay endpoints where this one serves a signaling function. To generalize the intended target to other relatable targets, this assay endpoint is annotated to the cytokine intended target family, where the subfamily is chemotactic factor.
# The levels of cell surface (or secreted, indicated by the prefix "s") biomarker endpoints were measured by ELISA. Overt cytotoxicity to cells in confluent adherent cultures (all systems other than the BT system) was assessed by measuring total protein levels using sulforhodamine B (SRB) staining in parallel cultures at the time of biomarker measurements, indicated as SRB endpoints. For proliferation assays for adherent cell types, individual cell types are cultured at sub-confluence and relative cell numbers quantified by SRB staining at time points optimized for each system (48 h: 3C and CASM3C systems; 72 h: BT and HDF3CGF systems; 96 h: SAg system). SRB was performed by staining cells with 0.1% SRB after fixation with 10% TCA and reading wells at 560 nm.Viability and proliferation of PBMC (T cells) was quantified by Alamar Blue reduction for the SAg and BT systems. For PBMC viability (referred to as PBMC Cytotoxicity within the assay endpoint names), cells were plated (75,000/well in a 96-well plate) and then chemical samples added for 1 h before addition of activators, SEB and TSST-1 (20 ng/mL final concentration each). Cells were incubated for 90 h. Then, Alamar Blue (20 uL/well) (Invitrogen, Cat DAL1100) was added for 6 h, and the plates were read with a fluorescence microplate reader at 546/580 nm (excitation/emission). For PBMC proliferation, cells were plated and activated as above but incubated for only 16 h prior to addition of Alamar Blue. Plates were read after 6 h.
Compound,AC50,outcome
O[Si](c1ccccc1)(c1ccccc1)c1ccccc1,32.5 µM (active),
O=C(O)C(F)(F)C(F)(F)F,,inactive
OCC(F)(F)C(F)(F)C(F)(F)C(F)(F)C(F)(F)C(F)(F)F,,inactive
FC(F)(F)C(F)(F)C(F)(F)N(C(F)(F)C(F)(F)C(F)(F)F)C(F)(F)C(F)(F)C(F)(F)F,,inactive
CC(=O)Nc1ccc(N=Nc2cc(C)ccc2O)cc1,,inactive
O=S(=O)(OCCOC(F)(F)F)C(F)(F)F,,inactive
OCCCC(F)(F)C(F)(F)C(F)(F)C(F)(F)C(F)(F)C(F)(F)C(F)(F)F,43.2 µM (active) and 46.3 µM (active),
FC(F)(I)C(F)(F)C(F)(F)C(F)(F)I,,inactive
CC(CCl)OP(=O)(OC(C)CCl)OC(C)CCl (stereo not given),,inactive
FC(F)(F)C(F)(F)C(F)(F)C(F)(F)C(F)(F)C(F)(F)C(F)(F)Br,,inactive
O=C(O)C(F)(F)C(F)(F)C(F)F,,inactive
C=C(C)C(=O)OCC(F)(F)C(F)(F)C(F)(F)F,,inactive
O=C(O)C(F)(F)C(F)(F)C(F)(F)F,,inactive
N=C(N)C(F)(F)C(F)(F)C(F)(F)C(F)(F)C(F)(F)C(F)(F)C(F)(F)F,55 µM (active),inactive
FC(F)(F)C(F)(F)C(F)(F)C(F)(F)C(F)(F)C(F)(F)CCS,,inactive
O=C(O)C=C(C(F)(F)F)C(F)(F)F,18.8 µM (active),inactive
FC(F)(F)C(F)(F)C(F)(F)C(F)(F)C(F)(F)C(F)(F)C(F)(F)I,,inactive
O=S(=O)(O)C(F)(F)C(F)(F)C(F)(F)C(F)(F)C(F)(F)C(F)(F)C(F)(F)F,,inactive
O=C(O)C(F)(OC(F)(F)C(F)(OC(F)(F)C(F)(OC(F)(F)C(F)(F)C(F)(F)F)C(F)(F)F)C(F)(F)F)C(F)(F)F (stereo not given),,inactive

Compound,AC50,outcome
CO[Si](OC)(c1ccccc1)c1ccccc1,,inactive
C=CC(F)(F)C(F)(F)C(F)(F)C(F)(F)C(F)(F)C(F)(F)C(F)(F)C(F)(F)C=C,,inactive
FC(F)(F)C(F)(F)C(F)(F)C(F)(F)C(F)(F)CCI,,inactive
CC(C)(C)C(=O)CC(=O)C(F)(F)C(F)(F)C(F)(F)F,,inactive
CCCCCCCCC(F)(F)C(F)(F)C(F)(F)C(F)(F)C(F)(F)C(F)(F)F,,inactive
OCC(F)(F)C(F)(F)C(F)(F)F,,inactive
O=C(O)C(F)(F)C(F)(F)OC(F)(F)F,,inactive
C=CC(=O)OCC(F)(F)C(F)(F)C(F)(F)C(F)(F)C(F)(F)C(F)(F)C(F)(F)F,,inactive
CCO[Si](CCC(F)(F)C(F)(F)C(F)(F)C(F)(F)C(F)(F)C(F)(F)F)(OCC)OCC,,inactive
CCCCCCCOC(=O)c1ccccc1C(=O)OCCCCCCC,,inactive
CCCCNc1ccccc1,,inactive
CS(C)(=O)=O,,inactive
CCN(CC)c1ccc2c(C)cc(=O)oc2c1,,inactive
CCCCOCCOCCOC(=O)CCCCC(=O)OCCOCCOCCCC,,inactive
Oc1ccc(Nc2ccccc2)cc1,20 µM (active),
FC(F)(F)C(F)(F)C(F)(F)C(F)(F)C(F)(F)C(F)(F)C(F)(F)C(F)(F)CCS,,inactive
O=C(Cl)C(F)(F)C(F)(F)C(F)(F)C(F)(F)C(F)(F)C(F)(F)C(F)(F)C(F)(F)F,44.8 µM (active) and 43.8 µM (active),inactive
Cc1ccc(S(=O)(=O)OCC(F)(F)C(F)(F)C(F)(F)C(F)(F)C(F)(F)C(F)F)cc1,,inactive
